# Gli-Sufu antag = Gli-Sufu pathway antagonists, primary screen, luciferase luminescence, Sufu-KO-LIGHT cells, uHTS | Sufu-KO-LIGHT fibroblasts, Gli luciferase reporter luminescence | inhibition, % at 5 µM | actives 0.74% (n = 340,000) | AID 588413, 2011;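 active means inhibition above about 55%, limit read from the data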
# Jurkat NFkB inh = inhibitors of induced NF-kB luciferase reporter, primary screen, TCR NF-kB activation inhibitor project, cell-based, luminescence, uHTS; Jurkat, PMA/ionomycin-induced NF-kB luciferase reporter; inhibition, % at 4 µM; actives 0.53% (n = 330,000); AID 435003, 2010; in the data active means inhibition above about 50%
# SMARCA2 activ = SMARCA2 (BRM) function activators, primary screen, cell-based, luminescence, high throughput; actives 1% (n = 370,000); MG213 cells, MMTV-luciferase reporter, dexamethasone, overnight; AID 652017, 2013; activation, % at 9.1 µM; in the data active means activation above about 7.8%
# esBAF inh = Bmi1 luciferase reporter increase in mESCs, primary screen, esBAF inhibitor project, mouse ES cells, Bmi1 luciferase knock-in, single point. AID 602393, 2012. 24 h; 100% = twice the neutral-well signal. reporter increase, % at 12.5 µM. actives 2% (n = 350,000); in the data active means activation above about 40%; inconclusive means no clear call, values can overlap the other calls;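 further: a rise in the Bmi1 reporter signal indicates esBAF inhibition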
# 697 NFkB inh = inhibitors of PMA/ionomycin-induced NF-kB reporter, 697 cells, primary screen, B-cell NF-kB inhibitor project, cell-based, luminescence, uHTS. actives 0.33% (n = 330,000). inhibition, % at 4 µM. 697 B-cell NF-kB luciferase reporter, 16 h. AID 435022, 2010; in the data active means inhibition above about 35%
# Jurkat NFkB conf = PMA/ionomycin-induced NF-kB reporter inhibitors, Jurkat retest, confirmation, T-cell NF-kB inhibitor project, cell-based, luminescence, single concentration. inhibition, % at 4 µM. shares compounds with Jurkat NFkB inh. Jurkat NF-kB luciferase, 16 h. actives 27% (n = 2,700);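 active means inhibition reaching about 45% at 4 µM in either replicate, limit read from the data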
# Numbers stand for hits; – = inactive; ? = inconclusive; · = not tested or not shown; ! = a repeat was not active. This is a sample that favours compounds with a hit; in the whole collection about 3.3% have one here.
SMILES,Gli-Sufu antag,Jurkat NFkB inh,SMARCA2 activ,esBAF inh,697 NFkB inh,Jurkat NFkB conf
Oc1ccccc1-c1cc(-c2cccc(F)c2)n[nH]1,–,–,–,45.1,–,–
CC(=O)O[C@H]1C(=O)[C@@]2(C)C([C@H](OC(=O)c3ccccc3)[C@]3(O)C[C@H](OC(=O)[C@H](O)[C@@H](NC(=O)c4ccccc4)c4ccccc4)C(C)=C1C3(C)C)[C@]1(OC(C)=O)CO[C@@H]1C[C@H]2O (stereo not given in full),–,67,–,–,–,70
COc1ccc(Cl)cc1Nc1cc(C)nc2ccccc12,–,54.1,–,·,–,–
C[C@@H]1CN([C@H](C)CO)C(=O)c2cc(NS(=O)(=O)c3ccc(F)cc3)ccc2O[C@H]1CN(C)C,·,·,·,–,·,·
C[C@@H]1C=CC(=O)O[C@@H]1c1ccc(Cl)cc1,–,96.0,–,·,–,96.8
COc1ccc(C2=NOC(COc3ccc4c(C)cc(=O)oc4c3)C2)c(OC)c1 (stereo not given),–,51.0,–,–,–,–
COC(=O)c1ccc(Oc2cc(C)nc(Cl)n2)cc1,–,–,–,–,–,·
CC(C)Cc1ccc(C(C)C(N)=NCCc2ccccc2)cc1 (stereo not given),–,50,–,–,–,–
O=C(NCCc1ccccc1)C(=O)NCCC1CCCCN1S(=O)(=O)c1ccccc1 (stereo not given),–,–,–,–,–,·
CC1(C)Cc2nc3sc4c(=O)n(CC(=O)NCc5ccccc5)cnc4c3cc2CO1,–,61,–,–,–,–
COc1ccc(N=C2C(=Nc3ccc(OC)cc3)N(c3ccc(N(C)C)cc3)C(=S)N2c2ccc(OC)cc2)cc1,–,70,–,·,–,–
Cc1ccc2nc(-c3ccc(NC(=O)C4CCCO4)cc3)[nH]c2c1 (stereo not given),–,–,–,–,–,–
CN(c1ccccc1)S(=O)(=O)c1cccc(NC(=O)c2ccc(Cl)c([N+](=O)[O-])c2)c1,–,63,–,–,–,–
Oc1ccc(C=NNc2ccccn2)c(O)c1,–,·,–,·,·,·
CCCC(=O)Nc1ccc2c(c1)OC[C@H](C)N(C(=O)CC)C[C@H](C)[C@H](OC)CN(C)C2=O,·,·,·,–,·,·
CCC(=O)NC(c1cccs1)c1ccc2cccnc2c1O (stereo not given),81,63,–,·,–,47
c1ccc(CN2CN=C(Nc3nc4ccccc4s3)NC2)cc1,–,–,–,–,–,·
COc1cccc(C(=O)/C=C/Nc2cccc(O)c2)c1,–,–,·,–,–,–
Cc1ccc(NC(=O)c2ccc3snnc3c2)cc1C,–,–,–,?,–,·
CCc1ccc(CCC(=O)Nc2sc3c(c2C#N)CCCC3)o1,–,56,–,–,–,–
CN(C)c1ccc(N=Nc2cccc(F)c2)cc1,–,–,–,–,–,–
Cc1ccc(S(=O)(=O)N2CCCCC2CCNC(=O)C(=O)NCc2ccccc2)cc1 (stereo not given),–,63,–,·,–,–
O=C(Nc1ccc(N2CCCC2)c(Cl)c1)c1ccco1,–,–,–,–,–,–
CN1c2ccc(-c3ccc(C#N)cc3)cc2[C@H]2[C@H](CCN2S(=O)(=O)c2ccc(F)cc2)[C@H]1CO,·,·,·,–,·,·
COc1ccc(C(=O)Nc2ccc([N+](=O)[O-])cn2)c(OC)c1,–,–,–,·,–,–
SMILES,Gli-Sufu antag,Jurkat NFkB inh,SMARCA2 activ,esBAF inh,697 NFkB inh,Jurkat NFkB conf
CC1=C(/C=C/C(C)=C/C=C/C(C)=C/C(=O)Nc2ccc(O)cc2)C(C)(C)CCC1,70!,63,–,–,–,–
O=C(NCCc1ccccc1)C(=O)NCC1CCCN1S(=O)(=O)c1ccccc1 (stereo not given),–,56,–,–,–,–
OC(COCc1ccccc1)CN1CCc2ccccc2C1 (stereo not given),–,–,–,·,–,·
COc1cccc([C@@H]2Oc3ccc(OC)cc3C(=O)[C@H]2O)c1,–,–,·,–,–,–
COc1ccccc1C(CNc1ncccc1[N+](=O)[O-])N(C)C (stereo not given),–,–,–,–,–,·
CC(C)C#Cc1ccc2c(c1)O[C@@H](CN(C)Cc1cccnc1)[C@@H](C)CN([C@H](C)CO)S2(=O)=O,·,·,·,–,·,·
C[C@H]1CN([C@@H](C)CO)C(=O)c2cc(C3=CCCCC3)cnc2O[C@@H]1CN(C)Cc1ccccn1,·,·,·,–,·,·
Cc1ccn2cc(-c3cccc([N+](=O)[O-])c3)nc2c1,–,–,–,–,–,–
C[C@H](CO)N1C[C@H](C)[C@@H](CN(C)C(=O)Nc2cccc3ccccc23)Oc2c(NS(=O)(=O)c3ccc(Cl)cc3)cccc2C1=O,·,·,·,–,·,·
COc1ccc2nc(C)cc(Nc3ccccc3OC)c2c1,·,·,–,–,·,·
Cc1ccn2cc(CCNC(=O)CC(C)(C)C)nc2c1,–,–,–,–,–,·
COc1ccc2c(c1)[nH]c1c(N3CCN(Cc4ccc5c(c4)OCO5)CC3)ncnc12,–,52,–,–,–,58
COc1ccc(C(=O)NC2CCCc3ccccc32)cc1[N+](=O)[O-] (stereo not given),–,53.7,–,–,–,–
CC(C)NC(=O)N(C)C[C@H]1Oc2cc(C#C[C@@H](C)O)ccc2S(=O)(=O)N([C@H](C)CO)C[C@H]1C,·,·,·,–,·,·
Cc1cc(C)n(-c2nc3c(c(=O)[nH]c(=O)n3C)n2CC(O)COc2ccc(Cl)cc2Cl)n1 (stereo not given),–,51,–,–,–,–
C(=C\c1ccccc1)/CSc1nnc(-c2ccccn2)n1Cc1ccco1,–,50,–,–,–,–
O=C(Nc1cccc(F)c1)N1C[C@@H]2[C@H](c3ccccc31)[C@H](CO)N2C(=O)C1CCOCC1,·,·,·,–,·,·
COc1ccccc1-c1nnc2sc(-c3ccc(N(C)C)cc3)nn12,–,78,–,·,–,–
O=[N+]([O-])c1ccc(N2CCN(c3cccc(Cl)c3)CC2)cn1,–,53,–,–,–,–
C[C@@H]1CN([C@H](C)CO)C(=O)c2cccc(NC(=O)c3nc4ccccc4s3)c2O[C@H]1CN(C)CC1CC1,·,·,·,–,·,·
COc1ccc(-c2nnc(SCC(C)C)o2)cc1,–,–,–,·,–,–
NC(=O)c1c(NC(=O)c2cc3ccccc3o2)sc2c1CCC2,–,–,–,–,–,–
COC(=O)CSc1nc2cc3c(cc2cc1C#N)OCO3,–,–,–,·,–,–
Cc1ccccc1-c1cnc2c(c1)C(=O)N([C@@H](C)CO)C[C@H](C)[C@H](CN(C)C(=O)c1ccncc1)O2,·,·,·,–,·,·
COc1ccc(C(=O)CC(=O)C(=O)Nc2cccc(F)c2)cc1,–,–,–,–,–,·
COc1ccc2nc3oc(C(=O)NC4CCN(Cc5ccccc5)CC4)cc3cc2c1,–,63,–,–,–,–
O=C(Nc1ccc2ccccc2n1)c1ccccc1,–,–,–,–,–,·
